The values that follow come from PubChem BioAssay.

For test [1], the system named is Wnt5a (protein binding on small-molecule microarray). Description: Wnt5a binders on small-molecule microarray, primary screen, biophysical, 635/667 nm fluorescence (AID 1142).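 Also: fluorescence read at 667 nm with signal to noise per printed feature.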 Conditions: 635 nm fluorescence, higher = more signal.
Test [2] is described as follows: cell viability in Huh7 cells, primary screen, cytotoxicity control for HCV replication inhibitor project, CellTiter-Glo luminescence, basal, 48 h (AID 1143).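 Also: Huh7 hepatoma cells carrying a hepatitis C replication reporter with no stimulus; test concentration not given here.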 To be noted: Huh7 HCV replicon, higher = more signal, called active from +8 up or from −8 down. On the technique in general: ATP-based viability assays read luminescence as a measure of living cells.
The nature of test [3]: P. aeruginosa biofilm formation inhibitors, primary screen, PAO1 strain, BacTiter-Glo luminescence, LB-PBS (AID 1144). To be noted: 12 h, higher = more signal.
Test [4] in a line: CREB reporter modulators without forskolin, primary screen, cell-based, PC12, CRE-LacZ reporter, unstimulated (AID 1145). To be noted: no forskolin, luminescence, 4.5 h, higher = more signal, called active from +8 up or from −8 down.
A short description of test [5]: CREB reporter modulators under forskolin, primary screen, cell-based, PC12, CRE-LacZ reporter, forskolin-stimulated (AID 1146).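 Also: PC12 cells with 6xCRE LacZ reporter stimulated by forskolin 10 µM; beta-galactosidase reporter signal reflecting CREB driven transcription.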 Conditions: luminescence, 4.5 h, higher = more signal, called active from +8 up or from −8 down.
For test [6], the target named is Streptavidin (Streptomyces avidinii) (UniProt P22629). As to the kind of experiment: streptavidin binders on small-molecule microarray, primary screen, artefact control for SMM compound annotation, biophysical, 635/667 nm fluorescence (AID 1147).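 Also: signal reflects streptavidin binding to arrayed compounds as a control protein.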 Conditions: streptavidin binding, higher = more signal.
A short description of test [7]: small-molecule binders of probe aInhba, primary screen, biochemical, small-molecule microarray, 635/667 nm fluorescence (AID 1148).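 Also: score merges 667nm spot fluorescence with signal-to-noise for antibody binding to printed compounds.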 To be noted: higher = more signal.
For test [8], the target named is Torsin-1A (Homo sapiens) (UniProt O14656). As to the kind of experiment: torsin A binders from cell lysate, primary screen, small-molecule microarray, wild-type, 635/667 nm (AID 1149). To be noted: COS7 hTOR1A-WT lysate, 635 nm fluorescence, higher = more signal.
Test [9] has the same target. Description: small-molecule binders of mutant TOR1A in lysate, primary screen, cell lysate, small-molecule microarray, COS7 lysate, 635/667 nm fluorescence (AID 1150).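 Also: score pools 667 nm emission and signal to noise measuring lysate protein binding.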 To be noted: COS7 hTOR1A mutant lysate, 635 nm fluorescence, higher = more signal.
Test [10] relates to Sonic hedgehog protein (Shh). Description: small-molecule binders of Shh protein, primary screen, biochemical, small-molecule microarray, 635/667 nm fluorescence (AID 1151).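 Also: Shh protein binding to compounds spotted on small-molecule microarray slides; score combines spot fluorescence intensity with signal-to-noise across triplicate slides.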 To be noted: small-molecule microarray binding, 635 nm fluorescence; higher = more signal.
Test [11] is described as follows: E. coli DRC41 culture turbidity changes, primary screen, E. coli filamentation inducer project, strain DRC41, OD650, 48 h (AID 1152).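 Also: E. coli MC1000 strain DRC41 lacking acrAB efflux pump and sulA.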 Conditions: E. coli DRC41 (acrAB sulA), higher = more signal, called active from +8 up or from −8 down.
Test [12] is described as follows: small-molecule binders of probe aLefty1, primary screen, biochemical, small-molecule microarray, 635/667 nm fluorescence (AID 1153).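 Also: score merges spot fluorescence with signal-to-noise ratio from the scanned slide images.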 To be noted: higher = more signal.
Test [13] is described as follows: PSAC antagonists in infected red cells, primary screen, cell-based, P. falciparum Indochina, OD700, 1 h (AID 1154). Conditions: P. falciparum Indochina infected RBC osmotic lysis, higher = more signal, called active from +8 up or from −8 down.
The nature of test [14]: PSAC antagonists in infected red cells, primary screen, cell-based, P. falciparum Indochina, OD700, 2 h (AID 1155).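 Also: lysis reports solute entry through the parasite surface anion channel PSAC; channel blockers reduce lysis of infected cells.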 Conditions: P. falciparum Indochina infected erythrocytes, osmotic lysis OD700; higher = more signal, called active from +8 up or from −8 down.
Test [15] is described as follows: osmotic lysis modulators in infected erythrocytes, primary screen, PSAC antagonist project, cell-based, P. falciparum Indochina, OD700, 3 h (AID 1156). To be noted: higher = more signal, called active from +8 up or from −8 down.
Test [16] in a line: PSAC antagonists in infected red cells, primary screen, cell-based, P. falciparum Indochina, OD700, 18 h (AID 1157). Conditions: P. falciparum Indochina infected erythrocytes, osmotic lysis OD700, 18 h; higher = more signal, called active from +8 up or from −8 down.
Test [17] in a line: modulators of S6 phosphorylation in cells, primary screen, cell-based, A549, cytoblot, luminescence, serum-stimulated (AID 1158).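 Also: serum-stimulated A549 lung adenocarcinoma cells; signal is phosphorylated S6 detected by cytoblot immunostaining with HRP secondary.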 Conditions: A549 phospho-S6 cytoblot, 5 h, higher = more signal.
Test [18] has as its target NADPH oxidase 2 (Homo sapiens) (UniProt P04839). Description: NOX2-dependent H2O2 signal modulators, primary screen, NOX inhibitor project, cell-based, HEK293-NOX2, PMA-stimulated, Amplex Red fluorescence (AID 1159). Also: test concentration not given here. To be noted: 45 min, higher = more signal, called active from +8 up or from −8 down.
Test [19] has as its target NADPH oxidase 4 (Homo sapiens) (UniProt Q9NPH5). As to the kind of experiment: NOX4-dependent H2O2 signal modulators, primary screen, NOX inhibitor project, cell-based, HEK293-NOX4, tetracycline-induced, Amplex Red fluorescence (AID 1160). Conditions: 45 min, higher = more signal, called active from +8 up or from −8 down.
Test [20] addresses NADPH oxidase 5 (Homo sapiens) (UniProt Q96PH1). Description: NOX5-dependent H2O2 signal modulators, primary screen, NOX inhibitor project, cell-based, HEK293-NOX5, Amplex Red fluorescence (AID 1161). To be noted: HEK293-NOX5, ionomycin, 45 min, higher = more signal.

The source made the active and inactive calls. Unless noted, no rule for the calls is given here.

NADPH oxidase 2 (Homo sapiens), sequence (P04839 whole entry, looked up): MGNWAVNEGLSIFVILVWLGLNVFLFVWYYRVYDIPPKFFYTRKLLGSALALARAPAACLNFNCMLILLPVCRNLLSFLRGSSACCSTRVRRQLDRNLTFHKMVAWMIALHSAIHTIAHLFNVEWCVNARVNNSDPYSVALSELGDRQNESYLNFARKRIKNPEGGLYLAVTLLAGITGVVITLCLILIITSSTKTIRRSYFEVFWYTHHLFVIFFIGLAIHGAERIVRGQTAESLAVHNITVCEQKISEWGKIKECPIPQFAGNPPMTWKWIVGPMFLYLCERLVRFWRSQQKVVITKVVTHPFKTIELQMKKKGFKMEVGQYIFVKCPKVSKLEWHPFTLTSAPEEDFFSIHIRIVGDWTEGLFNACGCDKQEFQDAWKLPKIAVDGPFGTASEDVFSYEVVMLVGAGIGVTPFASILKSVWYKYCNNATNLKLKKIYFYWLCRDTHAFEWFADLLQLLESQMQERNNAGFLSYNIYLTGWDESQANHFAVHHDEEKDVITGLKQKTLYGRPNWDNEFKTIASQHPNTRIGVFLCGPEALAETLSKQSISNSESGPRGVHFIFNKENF
Streptavidin (Streptomyces avidinii), sequence (P22629 whole entry, looked up): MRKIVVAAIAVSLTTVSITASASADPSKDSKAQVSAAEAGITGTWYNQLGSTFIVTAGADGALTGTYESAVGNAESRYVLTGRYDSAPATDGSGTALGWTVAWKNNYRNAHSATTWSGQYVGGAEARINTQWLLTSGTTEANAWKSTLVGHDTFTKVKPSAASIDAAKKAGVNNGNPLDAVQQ
NADPH oxidase 4 (Homo sapiens), sequence (Q9NPH5 whole entry, looked up): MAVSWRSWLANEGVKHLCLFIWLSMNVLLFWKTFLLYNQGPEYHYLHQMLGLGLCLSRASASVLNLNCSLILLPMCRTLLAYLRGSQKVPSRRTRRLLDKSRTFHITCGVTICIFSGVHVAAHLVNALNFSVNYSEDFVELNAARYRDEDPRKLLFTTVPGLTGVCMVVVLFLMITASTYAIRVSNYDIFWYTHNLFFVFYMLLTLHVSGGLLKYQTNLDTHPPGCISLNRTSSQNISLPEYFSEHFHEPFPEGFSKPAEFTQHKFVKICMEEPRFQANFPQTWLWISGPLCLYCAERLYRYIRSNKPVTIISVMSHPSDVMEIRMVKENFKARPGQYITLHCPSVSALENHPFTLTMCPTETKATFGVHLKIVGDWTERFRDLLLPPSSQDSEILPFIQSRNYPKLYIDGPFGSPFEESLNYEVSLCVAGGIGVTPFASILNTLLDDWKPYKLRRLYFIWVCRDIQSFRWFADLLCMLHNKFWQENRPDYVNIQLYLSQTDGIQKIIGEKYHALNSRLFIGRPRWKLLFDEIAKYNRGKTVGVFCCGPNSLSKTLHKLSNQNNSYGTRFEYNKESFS
NADPH oxidase 5 (Homo sapiens), sequence (Q96PH1 whole entry, looked up): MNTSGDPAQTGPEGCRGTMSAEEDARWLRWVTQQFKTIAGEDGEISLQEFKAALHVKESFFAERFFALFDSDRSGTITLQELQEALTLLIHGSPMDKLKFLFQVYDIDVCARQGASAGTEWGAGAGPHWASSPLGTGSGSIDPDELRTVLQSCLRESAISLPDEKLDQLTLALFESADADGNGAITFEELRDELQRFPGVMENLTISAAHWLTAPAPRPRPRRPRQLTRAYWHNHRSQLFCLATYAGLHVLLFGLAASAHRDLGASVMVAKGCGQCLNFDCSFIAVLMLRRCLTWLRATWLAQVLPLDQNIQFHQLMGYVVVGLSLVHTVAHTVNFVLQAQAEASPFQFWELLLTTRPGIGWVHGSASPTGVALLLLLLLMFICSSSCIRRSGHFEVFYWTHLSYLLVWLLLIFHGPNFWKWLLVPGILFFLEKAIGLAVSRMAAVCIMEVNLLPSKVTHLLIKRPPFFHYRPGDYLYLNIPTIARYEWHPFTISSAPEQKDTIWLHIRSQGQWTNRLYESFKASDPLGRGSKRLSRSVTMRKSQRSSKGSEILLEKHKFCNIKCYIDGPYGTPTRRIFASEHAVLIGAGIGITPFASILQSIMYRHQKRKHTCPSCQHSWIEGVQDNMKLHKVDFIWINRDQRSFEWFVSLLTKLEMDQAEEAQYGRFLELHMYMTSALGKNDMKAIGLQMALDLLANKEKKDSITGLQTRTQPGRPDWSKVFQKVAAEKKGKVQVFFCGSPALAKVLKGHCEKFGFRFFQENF
Torsin-1A (Homo sapiens), sequence (O14656 whole entry, looked up): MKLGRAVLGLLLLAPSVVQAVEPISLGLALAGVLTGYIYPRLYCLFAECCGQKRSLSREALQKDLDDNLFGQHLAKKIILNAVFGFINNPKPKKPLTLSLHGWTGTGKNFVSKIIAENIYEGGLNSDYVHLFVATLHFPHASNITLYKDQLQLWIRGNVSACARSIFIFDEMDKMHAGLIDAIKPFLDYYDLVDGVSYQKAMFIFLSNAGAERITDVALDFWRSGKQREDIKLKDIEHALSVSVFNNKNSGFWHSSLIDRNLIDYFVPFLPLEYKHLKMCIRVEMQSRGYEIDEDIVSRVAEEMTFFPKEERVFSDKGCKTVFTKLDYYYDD

Regarding `O=C(C1N=C(c2ccc(OCCCO)cc2)N(c2ccccc2)O1)N1CCCCC1` (stereo not given), the composite z-score in [1] stood at 0.296; in [6] it was 1.56; in test [7], 0.271; in the test with Torsin-1A (Homo sapiens) [8], 0.407; with Torsin-1A (Homo sapiens) [9], 0.854; in [10] it was 0.17. Besides, the composite z-score in [12] was determined as 0.0338. In addition, the z-score was -0.163 (inactive) in test [2]; 1.52 (inactive) in test [3]; 0.0918 (inactive) in test [4]; 1.91 (inactive) in test [5]; 0.666 (inactive) in [11]; 13.2 (active) in test [13]. Besides, the z-score in [14] is 1.66 (inactive); in test [15], 0.374 (inactive); in test [16], 0.423 (inactive); in [17], -0.0704; in [18], 1.12 (inactive); in test [19], 0.209 (inactive). Moreover, the z-score in [20] is -0.404.
With `N#Cc1ccc(NN2C(C(O)c3ccc(Br)cc3)C=CC3C(=O)N(c4ccccc4)C(=O)C32)cc1` (stereo not given), the composite z-score came out at 0.395 in test [1]; 0.843 in test [6]; 0.222 in test [7]; 0.441 with Torsin-1A (Homo sapiens) [8]; 0.604 in the test with Torsin-1A (Homo sapiens) [9]; 0.834 in test [10]. Also, the composite z-score in [12] worked out at 0.57. Moreover, the z-score was -0.35 (inactive) in test [2]; -1.3 (inactive) in test [3]; 0.0535 (inactive) in test [4]; -0.36 (inactive) in test [5]; -0.922 (inactive) in test [11]; 14.8 (active) in test [13]. For the same compound, the z-score is 2.9 (inactive) in [14]; 0.419 (inactive) in test [15]; -0.348 (inactive) in [16]; 0.717 in test [17]; -2.6 (inactive) in test [18]; -4.29 (inactive) in test [19]. In test [20], the z-score is -3.45.
Consider `C=CCC(OC(C)=O)[C@@H]1[C@@H](N(Cc2ccc(-c3cccc(C(F)(F)F)c3)o2)C(=O)c2ccc(-c3ccccc3)cc2)c2cc(OCCCO)ccc2N1C(=O)Cc1ccc2ccccc2c1` (stereo not given in full), for which the composite z-score in test [1] was -0.276; in [6], -0.368; in test [7], -0.113; with Torsin-1A (Homo sapiens) [8] it was -1.21; with Torsin-1A (Homo sapiens) [9], -1.1; in [10], -0.0629. The composite z-score in test [12] was found to be 0.0451. In addition, the z-score is -0.165 (inactive) in test [2]; -0.184 (inactive) in test [3]; 0.572 (inactive) in [4]; 0.368 (inactive) in test [5]; -0.75 (inactive) in test [11]; 0.702 (inactive) in test [13]. The z-score in test [14] was 0.609 (inactive); in test [15], 0.191 (inactive); in test [16], 0.532 (inactive); in test [17], 0.0285; in test [18] it was -1.34 (inactive); in test [19] it was -1.69 (inactive). Also, the z-score in test [20] was -0.791.
In the case of `CN1C2C=C(CCCO)C(C3C(=O)N(C(N)=O)C(=O)C32)C1C1CC1` (stereo not given), the composite z-score is -0.173 in [1]; -0.0742 in test [6]; -0.0963 in test [7]; 0.0337 with Torsin-1A (Homo sapiens) [8]; 0.143 with Torsin-1A (Homo sapiens) [9]; 0.316 in test [10]. Besides, in test [12], the composite z-score is -0.188. Moreover, the z-score in [2] is -0.122 (inactive); in test [3], 0.57 (inactive); in test [4] it was 0.522 (inactive); in [5], 0.373 (inactive); in test [11], -0.625 (inactive); in test [13], -0.234 (inactive). In addition, the z-score in [14] was -0.0718 (inactive); in [15], -0.624 (inactive); in [16], -0.0366 (inactive); in [17], -0.896; in test [18], 0.191 (inactive); in test [19] it was -0.07 (inactive). Further, the z-score in [20] is 0.257.
